What all share (format): functional
For assay [1], the system named is Plasmodium falciparum. Put plainly: GSK_TCMDC: Inhibition of Plasmodium falciparum 3D7 in whole red blood cells, using parasite LDH activity as an index of growth. Test compounds present at 2uM.
For assay [2], the system named is Plasmodium falciparum. Put plainly: GSK_TCMDC: Inhibition of Plasmodium falciparum Dd2 in whole red blood cells, using parasite LDH activity as an index of growth. Test compounds present at 2uM.
For assay [3], the system named is HepG2. Put plainly: GSK_TCMDC: Percent inhibition of human HepG2 cell line. Test compounds present at 10uM.

Take `COC(=O)C(C)(C)Cc1c(SC(C)(C)C)c2cc(C(C)C)ccc2n1Cc1ccc(Cl)cc1`: the results for the Inhibition in assay [1], in assay [2] and in assay [3] were 96%, 96% and 0%, respectively.

For `O=C(O)C(F)(F)F.Oc1ccc(CCNc2nc(NCCCOc3cccc(-c4ccccc4)c3)nc(N3CCNCC3)n2)cc1`, the Inhibition in assay [1] is 89%; in assay [2], 14%; in assay [3] it was 40%.

Turning to `CCn1ccc2c(N3CCCCS3(=O)=O)cc(C(=O)N[C@@H](Cc3ccccc3)[C@H](O)CNC(C)(C)c3cccc(C(F)(F)F)c3)cc21`, the Inhibition in assay [1] is on record as 97%; in assay [2], 98%; in assay [3] it was 6%.

Regarding `COc1ccccc1C(C)NCC(=O)Nc1cccc(C(=O)Nc2cccc(C(F)(F)F)c2)c1` (stereo not given), the Inhibition is given as 91% in assay [1], 39% in assay [2] and 34% in assay [3].

As for `COc1ccc(C(=O)Nc2ccc3nc(N4CCCCC4)cc(C)c3c2)cc1OC`, the Inhibition in assay [1] came out at 92%; in assay [2], 7%; in assay [3], 15%.

In the case of `Br.Oc1ccc(CCNCCCCCCNCCc2ccc(Cl)c3ccccc23)cc1O`, the Inhibition in assay [1] is reported as 99%; in assay [2], 1%; in assay [3], 22%.

In the case of `CN(C)c1ccc(C2(c3ccccc3)N=C(N)N(CCCc3ccccc3)C2=O)cc1.O=C(O)C(F)(F)F` (stereo not given), the figures for the Inhibition in assay [1], in assay [2] and in assay [3] were 99%, 97% and 4%, respectively.

For `CN(C)CCCN1CCN(Cc2ccc(-c3ccc(-c4nc5ccccc5[nH]4)s3)cc2)CC1`, the values for the Inhibition in assay [1], in assay [2] and in assay [3] were 100%, 100% and 19%, respectively.

For `COc1ccc(NS(=O)(=O)c2cc(NC(=O)Cn3ccccc3=O)ccc2N2CCCCC2)cc1`, the Inhibition is 92% in assay [1], 83% in assay [2] and 20% in assay [3].

Consider `N#CN1CC[C@@H](NS(=O)(=O)Cc2ccc(Cl)c(Cl)c2)C1`, for which the figures for the Inhibition in assay [1], in assay [2] and in assay [3] were 94%, 94% and 13%, respectively.

The values above are taken from ChEMBL document CHEMBL1157539, “Thousands of chemical starting points for antimalarial lead identification” (Nature, 2010).
